Assay results as given in PubChem BioAssay AID1159580 (chemical genetic matrix, 2015).
Several values for one entry are separate records, joined by “and”; a condition that tells them apart may be missing. Equal values may be shown once. Out of some 5,500 compounds screened, about 2,000 (36%) were called active. Roughly 18% stayed inconclusive and do not appear here. Cut-off read from the data, not from the text of the source: active = normalized growth mostly below about 0.91 (no sharp cut-off); inconclusive = no clear call, values can overlap the other calls; inactive = mostly above about 0.92. This is one part of the list.

Assay: chemical genetic growth profiling, strain panel (AID 1159580);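 note: tested at 20 µM; growth read once vehicle control cultures reached saturation at 30 °C; 1 = growth at the plate median or of vehicle wells; lower values mean less growth of the strain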
Conditions: S. cerevisiae deletion strains, growth OD

Measured: normalized growth

NCCCCCC(=O)O
active: locus YBR021W, strain FUR4, active compounds read low 0.706
inactive: locus YAL013W, strain DEP1, active compounds read low 0.951 | locus YAL021C, strain ccr4, active compounds read low 0.99 | locus YAL026C, strain drs2, active compounds read low 1 | locus YAL030W, strain snc1, active compounds read low 0.989 | locus YAL040C, strain CLN3, active compounds read low 0.979 | locus YBL061C, strain skt5, active compounds read low 1 | locus YBR009C, strain hhf1, active compounds read low 1 | locus YBR023C, strain chs3, active compounds read low 1 | locus YBR171W, strain sec66, active compounds read low 0.991 | locus YBR229C, strain ROT2, active compounds read low 0.988 | locus YBR231C, strain swc5, active compounds read low 1.01 | locus YBR279W, strain paf1, active compounds read low 0.996 | locus YCL011C, strain gbp2, active compounds read low 0.994 | locus YCL016C, strain dcc1, active compounds read low 1.01 | locus YCL029C, strain bik1, active compounds read low 0.999 | locus YCL061C, strain MRC1 (second series), active compounds read low 0.983 | locus YCL069W, strain vba3, active compounds read low 0.995 | locus YCR088W, strain abp1, active compounds read low 0.995 | locus YDL005C, strain med2, active compounds read low 1.01 | locus YDL035C, strain GPR1, active compounds read low 0.963 | locus YDL040C, strain nat1, active compounds read low 0.997 | locus YDL074C, strain BRE1, active compounds read low 0.964 | locus YDL101C, strain DUN1, active compounds read low 1.01 | locus YDL134C, strain PPH21, active compounds read low 0.979 | locus YDL185W, strain tfp1, active compounds read low 1.01 | locus YDL192W, strain arf1, active compounds read low 1.01 | locus YDR001C, strain nth1, active compounds read low 1.03 | locus YDR069C, strain doa4, active compounds read low 1.01 | locus YDR101C, strain arx1, active compounds read low 0.981 | locus YDR137W, strain rgp1, active compounds read low 0.972 | locus YDR150W, strain NUM1, active compounds read low 0.974 | locus YDR159W, strain sac3, active compounds read low 1 | locus YDR162C, strain NBP2, active compounds read low 0.985 | locus YDR195W, strain ref2 0.976 | locus YDR297W, strain sur2, active compounds read low 0.998 | locus YDR318W, strain mcm21, active compounds read low 1.01 | locus YDR334W, strain swr1, active compounds read low 1.02 | locus YDR335W, strain msn5, active compounds read low 1.01 | locus YDR363W, strain ESC2, active compounds read low 1.01 | locus YDR388W, active compounds read low 0.998 | locus YDR392W, strain spt3, active compounds read low 0.965 | locus YDR502C, strain sam2, active compounds read low 1 | locus YEL003W, strain gim4, active compounds read low 1 | locus YEL037C, strain rad23, active compounds read low 0.999 | locus YEL061C, strain CIN8 (second series), active compounds read low 1 | locus YEL061C, strain CIN8, active compounds read low 0.995 | locus YER002W, strain NOP16, active compounds read low 0.992 | locus YER015W, strain faa2, active compounds read low 1 | locus YER016W, strain bim1, active compounds read low 0.966 | locus YER110C, active compounds read low 1.01 | locus YER111C, strain swi4, active compounds read low 1.01 | locus YER155C, strain BEM2 (second series), active compounds read low 0.976 | locus YER155C, strain BEM2, active compounds read low 0.992 | locus YER167W, strain BCK2, active compounds read low 0.99 | locus YFR010W, strain ubp6, active compounds read low 1.03 | locus YGL078C, strain dbp3, active compounds read low 1 | locus YGL086W, strain mad1, active compounds read low 1 | locus YGL167C, strain pmr1, active compounds read low 1 | locus YGL173C, strain kem1, active compounds read low 1 | locus YGL227W, strain vid30, active compounds read low 0.998 | locus YGL240W, strain doc1, active compounds read low 1.03 | locus YGL248W, strain PDE1, active compounds read low 0.987 | locus YGL253W, strain hxk2, active compounds read low 1 | locus YGR078C, strain PAC10, active compounds read low 0.997 | locus YGR135W, strain pre9, active compounds read low 1 | locus YGR252W, strain gcn5, active compounds read low 0.907 | locus YHR013C, strain ard1, active compounds read low 1 | locus YHR027C, strain rpn1, active compounds read low 0.999 | locus YHR030C, strain SLT2, active compounds read low 0.999 and 1 | locus YHR079C, strain IRE1 (second series), active compounds read low 1.01 | locus YHR079C, strain IRE1, active compounds read low 1.04 | locus YHR094C, strain hxt1, active compounds read low 1 | locus YHR129C, strain ARP1, active compounds read low 0.998 | locus YHR142W, strain chs7, active compounds read low 1 | locus YHR200W, strain rpn10, active compounds read low 1.01 | locus YIL066C, strain RNR3, active compounds read low 0.962 | locus YIL073C, strain SPO22, active compounds read low 1.03 | locus YIL125W, strain kgd1, active compounds read low 1.01 | locus YIR030C, strain dcg1, active compounds read low 1.01 | locus YJL092W, strain hpr5, active compounds read low 1.03 | locus YJL095W, strain BCK1 (second series), active compounds read low 0.985 | locus YJL095W, strain BCK1, active compounds read low 0.995 and 1.03 | locus YJL115W, strain asf1, active compounds read low 1.01 | locus YJL129C, strain trk1, active compounds read low 1.01 | locus YJL134W, strain LCB3, active compounds read low 0.992 | locus YJL154C, strain vps35, active compounds read low 0.998 | locus YJL164C, strain tpk1, active compounds read low 0.996 | locus YJL166W, strain qcr8, active compounds read low 1.02 | locus YJL168C, strain set2, active compounds read low 1.01 | locus YJL187C, strain SWE1 (second series), active compounds read low 0.992 | locus YJR043C, strain POL32, active compounds read low 0.952 | locus YJR066W, strain TOR1, active compounds read low 0.993 | locus YKL009W, strain mrt4, active compounds read low 1.04 | locus YKL068W, active compounds read low 0.994 | locus YKL085W, strain MDH1 (second series), active compounds read low 1.01 | locus YKL085W, strain MDH1, active compounds read low 1.01 | locus YKL160W, strain elf1, active compounds read low 0.996 | locus YKR001C, strain vps1, active compounds read low 1.04 | locus YKR026C, strain gcn3, active compounds read low 1 | locus YKR091W, strain srl3, active compounds read low 0.993 | locus YLL001W, strain dnm1, active compounds read low 1 | locus YLL026W, active compounds read low 1 | locus YLL041C, strain sdh2, active compounds read low 0.999 | locus YLR027C, strain aat2, active compounds read low 1 | locus YLR039C, strain RIC1, active compounds read low 1.01 | locus YLR058C, strain SHM2, active compounds read low 0.992 | locus YLR102C, strain apc9, active compounds read low 1 | locus YLR113W, strain HOG1, active compounds read low 1.02 | locus YLR221C, strain rsa3, active compounds read low 0.987 | locus YLR258W, strain gsy2, active compounds read low 0.995 | locus YLR262C, strain YPT6 (second series), active compounds read low 0.996 | locus YLR262C, strain YPT6, active compounds read low 1.05 | locus YLR268W, strain sec22, active compounds read low 0.991 | locus YLR320W, strain mms22, active compounds read low 0.992 | locus YLR330W, strain CHS5, active compounds read low 0.997 | locus YLR342W, strain FKS1 (second series), active compounds read low 0.942 | locus YLR342W, strain FKS1, active compounds read low 1.01 | locus YLR357W, strain rsc2, active compounds read low 1.02 | locus YLR370C, strain arc18, active compounds read low 1.02 | locus YLR371W, strain rom2, active compounds read low 1.01 | locus YLR384C, strain iki3, active compounds read low 1.01 | locus YLR418C, strain cdc73, active compounds read low 0.958 | locus YML016C, strain PPZ1, active compounds read low 0.996 | locus YML032C, strain rad52, active compounds read low 1.01 | locus YML120C, strain ndi1, active compounds read low 1 | locus YML124C, strain tub3, active compounds read low 1 | locus YMR058W, strain fet3, active compounds read low 1.02 | locus YMR078C, strain ctf18, active compounds read low 1.02 | locus YMR125W, strain sto1, active compounds read low 0.988 | locus YMR129W, active compounds read low 0.998 | locus YMR205C, strain PFK2, active compounds read low 1 | locus YMR223W, strain ubp8, active compounds read low 1.01 | locus YMR231W, strain pep5, active compounds read low 1 | locus YMR263W, strain SAP30, active compounds read low 0.99 and 0.985 | locus YMR307W, strain GAS1, active compounds read low 0.893 | locus YNL067W, strain RPL9B, active compounds read low 0.977 | locus YNL071W, strain lat1, active compounds read low 0.991 | locus YNL128W, strain TEP1, active compounds read low 1 | locus YNL153C, strain GIM3, active compounds read low 0.995 and 0.976 | locus YNL175C, strain NOP13, active compounds read low 0.985 | locus YNL183C, strain NPR1, active compounds read low 0.978 | locus YNL197C, strain WHI3, active compounds read low 1.01 | locus YNL209W, strain ssb2, active compounds read low 0.998 | locus YNL224C, strain SQS1, active compounds read low 1.02 | locus YNL233W, strain BNI4, active compounds read low 0.994 | locus YNL248C, strain rpa49, active compounds read low 0.926 | locus YNL250W, strain rad50, active compounds read low 1.01 | locus YNL271C, strain bni1, active compounds read low 1.02 | locus YNL298W, strain CLA4, active compounds read low 1 | locus YNL307C, strain MCK1, active compounds read low 0.998 | locus YNL322C, strain KRE1 (second series), active compounds read low 1.02 | locus YNR049C, strain mso1, active compounds read low 1.02 | locus YNR052C, strain pop2, active compounds read low 1.01 | locus YOL012C, strain htz1 0.774 | locus YOL147C, strain pex11, active compounds read low 1.01 | locus YOR001W, strain rrp6, active compounds read low 1.01 | locus YOR061W, strain CKA2, active compounds read low 0.994 | locus YOR069W, strain VPS5, active compounds read low 0.994 | locus YOR070C, strain gyp1, active compounds read low 0.986 | locus YOR080W, strain dia2, active compounds read low 1 | locus YOR083W, strain WHI5 (second series), active compounds read low 0.991 | locus YOR083W, strain WHI5, active compounds read low 1 | locus YOR106W, strain vam3, active compounds read low 1.02 | locus YOR136W, strain idh2, active compounds read low 1.03 | locus YOR144C, strain elg1, active compounds read low 1 | locus YOR184W, strain ser1, active compounds read low 1 | locus YOR231W, strain MKK1, active compounds read low 1.04 | locus YOR265W, strain rbl2, active compounds read low 0.994 | locus YOR270C, strain vph1, active compounds read low 1.01 | locus YOR290C, strain snf2, active compounds read low 0.992 | locus YOR316C, strain cot1, active compounds read low 1 | locus YPL051W, strain arl3, active compounds read low 1 | locus YPL055C, strain LGE1, active compounds read low 0.959 and 1.01 | locus YPL078C, strain atp4, active compounds read low 1.01 | locus YPL106C, strain sse1, active compounds read low 1 | locus YPL240C, strain hsp82, active compounds read low 1.02 | locus YPL256C, strain CLN2, active compounds read low 1.04 | locus YPR119W, strain clb2, active compounds read low 1.01 | locus YPR141C, strain kar3, active compounds read low 1.02 | locus YPR163C, strain tif3, active compounds read low 1 | locus YPR167C, strain met16, active compounds read low 1.01 | strain wtn01, active compounds read low 0.997
